Measured values reported in PubChem BioAssay (NCATS).
Where “and” joins values, the source holds several entries; their conditions need not be identical. Equal values may be shown once. A number with no mark means an inactive call. Records with an inconclusive call do not appear. Calls of active or inactive are those of the source. Unless noted, the call rests on the fitted dose curve; in most records, active means well fitted curve in either direction with a large enough effect (not every such curve was filed as active); inconclusive means small, poorly fitted or top-dose-only effect, or another doubt; inactive means flat fitted curve, though single readings scatter.

Key:
[1] = AP1 Signaling Pathway (AID 357); conditions: ME-180 AP-1-bla reporter, EGF-induced, beta-lactamase ratio, 5 h;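 further: ME-180 reporter cells stimulated with EGF at its EC50 level; on the % scale 0 is the no-effect control and ±100 the full control effect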
How it was run: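 A ratiometric CCF4 readout (405 nm excitation; 460 and 530 nm emission) quantified AP-1-driven beta-lactamase in ME-180 cells after 5 h with compound and EC50 EGF; AC50 values were derived for activators and inhibitors.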

[2] = target: Cytochrome P450 1A2 (Homo sapiens) (UniProt P05177); test: p450-cyp1a2 (AID 410; calls by dose curve; further: potency means the concentration at half of the fitted maximal effect;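 on activity change, negative = inhibition: -100% = full effect of reference inhibitor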); conditions: recombinant CYP1A2, luciferin-ME demethylation, luminescence; series mostly up to 25.6 µM
How it was run: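 Human CYP1A2 (20nM) demethylated Luciferin-ME at its Km (100uM) in 100mM KPO4. After 10 min compound preincubation, NADPH regeneration ran the reaction 60 min at room temperature. Luciferin was read by luminescence, normalized to 57 uM furafylline.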

[3] = NFAT Signaling Pathway (AID 444); conditions: Jurkat NFAT-bla M1, carbachol, beta-lactamase ratio, 5 h;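 further: carbachol stimulus at about its EC50 of 1 µM final; on the % scale 0 is the no-effect control and ±100 the full control effect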
How it was run: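 Jurkat cells with NFAT-driven β-lactamase reporter and co-expressed M1 receptor, stimulated with carbachol (final 1 uM, ~EC50), compound titration, 5 h at 37 °C. CCF4 loaded 1 h at RT; 460/530 nm ratio gave %activity and AC50.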

[4] = Stat Signaling Pathway (AID 446); conditions: ME-180 (cervical carcinoma) SIE beta-lactamase reporter, IL-6 stimulated, 5 h;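 further: ME-180 cervical cancer cells given 40 pM IL-6 alongside compound; SIE-controlled beta-lactamase reporter measured as 460/530 nm FRET emission ratio; on the % scale 0 is the no-effect control and ±100 the full control effect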
How it was run: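 IL-6/STAT signaling read in ME-180 cells via an SIE beta-lactamase reporter. Stimulus was 40 pM IL-6 (its AC50) for 5 hrs, so both activation and inhibition register.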

[5] = target: Mitogen-activated protein kinase 10 (Mus musculus) (UniProt Q61831); test: JNK3 AlphaScreen Assay (AID 530); conditions: JNK3 lysate, c-Jun phosphorylation; series mostly up to 57.1 µM;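 further: kinase came from lysate of stimulated human HepG2 cells; signal reports phosphorylation of biotinylated GST-cJun 1-79 at Ser73 with 10 µM ATP; on the % scale 0 is the no-effect control and ±100 the full control effect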
How it was run: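 qHTS format: compounds tested as titrations against IL-1beta/TNF-alpha-activated HepG2 lysate JNK3 with biotin-GST-cJun substrate and 10 uM ATP at room temperature. Loss of anti-phospho-cJun AlphaScreen signal indicates inhibition.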

[6] = target: 3',5'-cyclic-AMP phosphodiesterase 4B (Homo sapiens) (UniProt Q07343); test: qHTS Assay for Inhibitors of PDE-IV (AID 607; active means well fitted activation curve with a large enough effect in the main read-out, with a control signal flat, not every such curve was filed as active; further: % of control where 0% means no effect); conditions: HEK293 ACTOne CNG channel cells, membrane potential fluorescence; series mostly up to 22.9 µM
How it was run: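 Live HEK293 cells with a modified cyclic nucleotide-gated (CNG) channel report intracellular cAMP via membrane-potential dye fluorescence (ex 535/em 590 nm). Endogenous PDE-IV was targeted. Compounds were tested at up to 22.9 uM final; RO 20-1724 100 uM served as control.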

[7] = target: Glucocorticoid receptor (Homo sapiens) (UniProt P04150); test: GR-GFP Redistribution (AID 450;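 active means compounds whose dose series gives a full or clear partial fitted curve of increased nuclear translocation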; further: potency means the concentration at half of the fitted maximal effect); conditions: U2OS GR-GFP nuclear translocation, laser cytometry, 2 h
[8] = target: Glucocorticoid receptor (Homo sapiens) (UniProt P04150); test: GR-EFC Redistribution (AID 451; calls by dose curve; further: potency means the concentration at half of the fitted maximal effect); conditions: CHO-K1 GR-EFC translocation, beta-gal luminescence, 2 h
How it was run: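 CHO-K1 cells expressing nuclear EA and GR-ED fragments of b-gal; compounds titrated up to 46 uM final, 2 h at 37 C. GR nuclear translocation read as complemented b-gal luminescence after 1 h RT detection.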

[9] = Cell Viability - BJ (AID 421; calls by dose curve;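 further: potency means the concentration at half of the fitted maximal effect; cells exposed to compound for 40 hours at 37 °C before readout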); conditions: BJ fibroblast viability, qHTS
How it was run: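 Quantitative HTS: ATP depletion in BJ cells after 40 hr compound exposure in complete culture medium, detected with CellTiter-Glo; AC50 from standard Hill fits.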

[10] = Cell Viability - Jurkat (AID 426;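 active means dose-dependent loss of cell ATP signal giving a full or clear fitted curve, ranked by lower potency value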; further: potency means the concentration at half of the fitted maximal effect); conditions: qHTS
How it was run: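 Jurkat (clone E6-1, human T-cell leukemia) cells, 5000/well in complete medium, were exposed to compound for 40 hr at 37 °C. Viability was read as intracellular ATP by CellTiter-Glo luminescence; AC50 came from Hill fits of concentration-response data.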

[11] = Cell Viability - Hek293 (AID 427;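 active means compounds whose dose-response curve shows a full or clear partial loss of cell viability, called from curve shape rather than a numeric limit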;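 further: potency means the concentration at half of the fitted maximal effect; cells exposed to compound for 40 hours at 37 °C before reading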); conditions: qHTS
How it was run: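 AC50 values derive from Hill-modelled concentration-response of ATP-based luminescence, normalized between DMSO-only and 100 uM tamoxifen controls. Cells were exposed in complete culture medium for 40 hr at 37 °C before detection.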

[12] = Cell Viability - HepG2 (AID 433; calls by dose curve;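 further: potency means the concentration at half of the fitted maximal effect; potency for ATP loss meaning cytotoxicity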); conditions: qHTS
How it was run: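 Cytotoxicity read as ATP loss (CellTiter-Glo luminescence) after 40 hr compound exposure of HepG2, 1500 cells/well, 37 °C. AC50 by Hill equation; 0% set by DMSO, 100% inhibition by 100 uM tamoxifen.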

[13] = Cell Viability - HUV-EC-C (AID 542; active means well fitted curve in the direction sought with a large enough effect; an effect the other way counts as inactive or inconclusive; further: on the % scale 0 is the no-effect control and ±100 the full control effect; nearly all actives have a fitted effect of over 35% in size); conditions: HUV-EC-C endothelial cell viability, qHTS; series mostly up to 92.2 µM
How it was run: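 HUV-EC-C normal human vascular endothelial cells, 1000 cells/well, pre-incubated 5 hr at 37 °C, then exposed to compounds for 40 hr at 37 °C in complete medium. Viability measured as intracellular ATP by CellTiter-Glo luminescence; AC50 from Hill fits.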

[14] = Cell Viability - SH-SY5Y (AID 544; active means well fitted curve in the direction sought with a large enough effect; an effect the other way counts as inactive or inconclusive;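 further: 0% = DMSO alone and -100% = 100 µM tamoxifen; nearly all actives have a fitted effect of over 55% in size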); conditions: SH-SY5Y neuroblastoma cell viability; series mostly up to 92.2 µM
How it was run: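 Human neuroblastoma SH-SY5Y cells (1500/well) in complete medium were exposed to compounds for 40 hr at 37 °C; intracellular ATP was then quantified by CellTiter-Glo luminescence after 20 min at room temperature. AC50 came from Hill-equation concentration-response fits.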

[15] = Cell Viability - Mesenchymal (AID 546; active means well fitted curve in the direction sought with a large enough effect; an effect the other way counts as inactive or inconclusive;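 further: cells exposed to compound for 40 hours before reading; 0% = DMSO only and -100% = 100 µM tamoxifen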); conditions: mesenchymal cells viability, qHTS; series mostly up to 91.7 µM
How it was run: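 Human kidney mesenchymal cells from normal renal glomeruli, 1000 cells/well, rested 5 hr at 37 °C, then treated 40 hr at 37 °C in complete medium. Cellular ATP read by CellTiter-Glo luminescence; AC50 from Hill-equation fits.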

Chain of Glucocorticoid receptor (Homo sapiens) (P04150 whole entry, looked up, the tested form may be a part): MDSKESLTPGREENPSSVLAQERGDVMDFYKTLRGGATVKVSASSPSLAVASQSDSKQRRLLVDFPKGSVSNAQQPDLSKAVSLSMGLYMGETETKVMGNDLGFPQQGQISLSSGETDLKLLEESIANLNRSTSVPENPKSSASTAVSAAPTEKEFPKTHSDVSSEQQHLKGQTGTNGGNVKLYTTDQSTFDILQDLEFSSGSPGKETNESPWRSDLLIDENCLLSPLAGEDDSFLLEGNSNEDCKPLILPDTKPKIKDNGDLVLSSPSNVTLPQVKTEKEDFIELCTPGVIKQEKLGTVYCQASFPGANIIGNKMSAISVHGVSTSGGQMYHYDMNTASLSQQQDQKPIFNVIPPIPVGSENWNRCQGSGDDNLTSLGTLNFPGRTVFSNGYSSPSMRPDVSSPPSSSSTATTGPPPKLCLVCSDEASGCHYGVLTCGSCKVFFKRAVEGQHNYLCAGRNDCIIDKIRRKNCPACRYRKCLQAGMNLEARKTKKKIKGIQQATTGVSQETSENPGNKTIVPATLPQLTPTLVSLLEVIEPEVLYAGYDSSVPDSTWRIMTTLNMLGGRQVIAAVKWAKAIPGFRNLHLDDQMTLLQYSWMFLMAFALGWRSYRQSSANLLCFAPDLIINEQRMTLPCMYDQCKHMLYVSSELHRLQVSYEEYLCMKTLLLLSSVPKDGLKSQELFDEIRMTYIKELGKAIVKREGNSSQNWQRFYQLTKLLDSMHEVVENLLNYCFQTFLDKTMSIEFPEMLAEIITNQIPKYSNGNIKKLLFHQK
Chain of 3',5'-cyclic-AMP phosphodiesterase 4B (Homo sapiens) (Q07343 whole entry, looked up): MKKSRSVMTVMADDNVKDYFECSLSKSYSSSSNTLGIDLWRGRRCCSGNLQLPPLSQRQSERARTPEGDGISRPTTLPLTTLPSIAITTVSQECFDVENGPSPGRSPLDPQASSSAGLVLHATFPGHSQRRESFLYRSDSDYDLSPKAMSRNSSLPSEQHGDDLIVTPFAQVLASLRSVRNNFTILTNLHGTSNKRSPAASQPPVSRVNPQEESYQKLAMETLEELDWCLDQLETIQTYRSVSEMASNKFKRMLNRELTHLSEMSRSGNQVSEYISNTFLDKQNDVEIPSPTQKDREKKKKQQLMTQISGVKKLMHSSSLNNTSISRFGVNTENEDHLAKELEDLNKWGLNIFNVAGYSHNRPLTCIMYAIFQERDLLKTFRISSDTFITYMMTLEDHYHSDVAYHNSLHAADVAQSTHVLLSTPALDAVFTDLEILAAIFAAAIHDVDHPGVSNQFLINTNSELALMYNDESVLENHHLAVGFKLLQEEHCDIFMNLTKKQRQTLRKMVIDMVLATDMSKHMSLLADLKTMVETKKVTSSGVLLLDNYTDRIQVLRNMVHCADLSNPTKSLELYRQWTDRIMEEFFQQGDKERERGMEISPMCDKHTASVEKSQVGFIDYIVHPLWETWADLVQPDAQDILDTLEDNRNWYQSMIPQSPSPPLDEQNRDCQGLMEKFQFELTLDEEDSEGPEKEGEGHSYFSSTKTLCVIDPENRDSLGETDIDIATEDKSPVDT
Chain of Cytochrome P450 1A2 (Homo sapiens) (P05177 whole entry, looked up): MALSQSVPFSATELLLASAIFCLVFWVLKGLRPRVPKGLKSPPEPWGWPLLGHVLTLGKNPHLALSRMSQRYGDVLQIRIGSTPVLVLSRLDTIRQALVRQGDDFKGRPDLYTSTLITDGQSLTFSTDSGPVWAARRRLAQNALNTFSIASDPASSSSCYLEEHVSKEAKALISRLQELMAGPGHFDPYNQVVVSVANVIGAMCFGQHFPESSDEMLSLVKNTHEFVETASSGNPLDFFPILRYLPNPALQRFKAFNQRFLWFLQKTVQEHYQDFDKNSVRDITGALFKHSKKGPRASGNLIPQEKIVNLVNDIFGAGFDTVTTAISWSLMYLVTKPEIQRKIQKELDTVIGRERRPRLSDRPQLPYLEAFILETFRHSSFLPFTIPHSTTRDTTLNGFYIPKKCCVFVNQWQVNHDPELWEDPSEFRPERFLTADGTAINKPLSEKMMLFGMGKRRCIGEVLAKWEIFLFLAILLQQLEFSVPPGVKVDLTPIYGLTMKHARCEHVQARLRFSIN

Structure (SMILES): COc1ccc(Cl)cc1C(=O)NCCc1ccc(S(=O)(=O)NC(=O)NC2CCCCC2)cc1
- activity change, negative = inhibition ([1]; at 17.2 µM (top of the series)): -12.3% and -19.5%
- activity change, negative = inhibition ([1]; at 38 µM (top of the series)): -26.7%
- Potency [2]: inactive
- activity change, negative = inhibition ([3]; at 17.2 µM (top of the series)): -3.12% and -29.5%
- activity change, negative = inhibition ([3]; at 38 µM (top of the series)): 0.0491%
- activity, negative = inhibition ([4]; at 17.2 µM (top of the series)): -3.96% and -3.07%
- activity, negative = inhibition ([4]; at 38 µM (top of the series)): 4.48%
- Potency [5]: inactive
- outcome [6]: inactive

Structure (SMILES): NS(=O)(=O)c1cc2c(cc1Cl)NC(CSCc1ccccc1)=NS2(=O)=O
- activity change, negative = inhibition ([1]; at 17.2 µM (top of the series)): -6.04% and -5.71%
- Potency [2]: inactive
- activity change, negative = inhibition ([3]; at 17.2 µM (top of the series)): -9.25% and 1.09%
- Potency [7]: > 20.6 µM
- Potency [8]: > 20.6 µM
- Potency [5]: inactive
- outcome [6]: inactive

Structure (SMILES): CCCCN1CCCC[C@H]1C(=O)Nc1c(C)cccc1C
- activity change, negative = inhibition ([1]; at 17.2 µM (top of the series)): 0.542%
- Potency [2]: 5.01 µM (active)
- activity change, negative = inhibition ([3]; at 17.2 µM (top of the series)): 3.05%
- Potency [5]: inactive
- outcome [6]: inactive

Structure (SMILES): CNCCCC1c2ccccc2C=Cc2ccccc21
- activity change, negative = inhibition ([1]; at 17.2 µM (top of the series)): -3.44% and 2.28%
- Potency [2]: inactive
- activity change, negative = inhibition ([3]; at 17.2 µM (top of the series)): -94% (active)
- Potency [7]: > 46 µM and > 20.6 µM
- Potency [8]: > 46 µM and > 20.6 µM
- Potency [5]: inactive
- outcome [6]: inactive

Structure (SMILES): CC(C)NC[C@H](O)c1ccc(O)c(O)c1
- activity change, negative = inhibition ([1]; at 17.2 µM (top of the series)): 3.55% and -12.3%
- activity change, negative = inhibition ([1]; at 38 µM (top of the series)): -3.34% [middle of 4 runs]
- activity change, negative = inhibition ([3]; at 17.2 µM (top of the series)): -6.44% and -3.44%
- activity, negative = inhibition ([4]; at 17.2 µM (top of the series)): -5.65% and -7.18%
- activity, negative = inhibition ([4]; at 38 µM (top of the series)): -27.8% and -1.34% and -7.26%
- Potency [7]: > 46 µM and > 20.6 µM
- Potency [8]: > 46 µM and > 20.6 µM
- Potency [5]: inactive
- outcome [6]: inactive

Structure (SMILES): Nc1ccc(S(=O)(=O)Nc2ccc(Cl)nn2)cc1
- activity change, negative = inhibition ([1]; at 17.2 µM (top of the series)): 7.06%
- Potency [2]: inactive
- activity change, negative = inhibition ([3]; at 17.2 µM (top of the series)): 9.43%
- activity, negative = inhibition ([4]; at 17.2 µM (top of the series)): -3.21%
- Potency [5]: inactive
- outcome [6]: inactive

Structure (SMILES): C[C@]12C[C@H](O)[C@H]3[C@@H](CCC4=CC(=O)CC[C@@]43C)[C@@H]1CC[C@@H]2C(=O)CO
- activity change, negative = inhibition ([1]; at 17.2 µM (top of the series)): 0.397%
- Potency [9]: > 92 µM
- Potency [10]: > 92 µM
- Potency [11]: > 92 µM
- Potency [12]: > 92 µM
- activity change, negative = inhibition ([3]; at 17.2 µM (top of the series)): 2.08%
- activity, negative = inhibition ([4]; at 17.2 µM (top of the series)): 3.29%
- Potency [7]: 0.00593 µM (active)
- Potency [13]: inactive
- Potency [14]: inactive
- outcome [15]: inactive

Structure (SMILES): c1ccc(CN(CC2=NCCN2)c2ccccc2)cc1
- activity change, negative = inhibition ([1]; at 17.2 µM (top of the series)): 6.18% and 2.47% and 4.31%
- Potency [2]: inactive
- Potency [5]: inactive
- outcome [6]: inactive
